# Test results taken from ChEMBL document CHEMBL3988442, “University of Dundee, Small-Polar-MMV Screening Library” (2021).
# The campaign covered roughly 48,000 compounds. About 13,000 (27%) showed an effect of 50% or more. This is one part of the list.
# System: Wolbachia pipientis
# Assay: Anti-Wolbachia Cell-Based Screen
# Assay type: functional
# Parameters: scale not given: in the data most compounds retested in dose-response had high values
# Conditions: 5 µM
row,Compound,Percent Effect
1,CCC(=O)NC(CC(C)C)c1cccs1 (stereo not given),11.67%
2,CN(C)c1cnn(CC(=O)N2CCN(Cc3cccs3)CC2)c(=O)c1,2.186%
3,CCC1CN(CC(=O)NCCC#N)CCO1 (stereo not given),-6.003%
4,O=C(CCCc1ccccn1)N1CCC(Nc2cccnn2)CC1,-8.554%
5,CC(C)n1cc(CN2CCCN(C(=O)c3ccco3)CC2)cn1,13.14%
6,CCS(=O)(=O)N(C)C1CCN(C(=O)c2ccc(C)c(C)c2)CC1,-2.68%
7,COCCOc1ccnc(-c2noc([C@@H]3CCCN3C(C)C)n2)c1,-15.24%
8,CC(C)(NS(C)(=O)=O)C(=O)NCc1cccc(Br)c1,-10.37%
9,CC(Cn1cncn1)NCc1nncn1C1CCCCC1 (stereo not given),-14%
10,Cc1cc(NC2CCN(c3ccc(F)cc3)CC2)n2nc(C)cc2n1,-5.138%
11,Cc1cccc(CN2C(=O)CO[C@@H]3CN(Cc4nccn4C)C[C@H]32)c1.O=C(O)C(F)(F)F,6.159%
12,Cl.Cn1ccnc1N1CCN(C(=O)Cc2ccccc2)CC1,103.6%
13,CC(C)Oc1ccc(CN2CCC(Cc3nnc(CO)n3C)CC2)cc1,-3.16%
14,COc1cc(CNC(=O)Nc2nnc(C(C)C)s2)ccn1,139%
15,COc1cccc(C(C(=O)O)N(C)Cc2ccc(C)o2)c1 (stereo not given),105.1%
16,CC(C)C(=O)N1CCOC[C@H](Oc2ccc(C(F)(F)F)cc2)C1,-12.72%
17,COc1ccc(-n2ncc(C(C)NCc3cnc(SC)nc3)c2C)cc1 (stereo not given),30.41%
18,NC(=O)c1cccc(OCCC(=O)NC2CCc3c(F)cccc32)c1 (stereo not given),3.003%
19,COc1c(CNCCNC(=O)c2ccco2)c(C)nn1C,8.194%
20,Cc1nnc(CN2CCCC2c2ccc(C(C)(C)C)cc2)o1 (stereo not given),-26.52%
21,NC(=O)C1CCCN1Cc1cccc(NC(=O)c2ccsc2)c1 (stereo not given),23.54%
22,Cc1ccccc1CN1CCN(C(=O)CCn2ccccc2=O)CC1,-43.85%

row,Compound,Percent Effect
1,CC(C)c1cccc(CSc2nnc(CN3CCCC3=O)o2)n1,6.014%
2,CCN(Cc1nc2c(cnn2C)c(=O)[nH]1)c1cccc(C)c1C,-14.78%
3,CCc1nnc2n1CCN(C(=O)C(C)COCc1ccccc1)C2 (stereo not given),5.124%
4,CCOC(=O)N1CCN(CC(=O)Nc2nnc(CC)s2)CC1,-11.16%
5,Cc1cccc(SC2CCN(C(=O)CCNS(C)(=O)=O)CC2)c1,90.55%
6,COc1cccc([C@@]2(O)CC[C@@H]3CN(C(=O)c4cn(C)nc4C)C[C@@H]32)c1,91.14%
7,CN1C(=O)CCN(C(=O)C2CCCCC2)c2ccccc21,-31.28%
8,CCCN1C[C@H]2CC[C@@H]1CN(Cc1cccc(O)c1)C2,9.983%
9,CCCn1nc(C(=O)N(C)Cc2cnn(C)c2)ccc1=O,125%
10,COC(=O)NCC(=O)N1CCCCC1c1nc2cc(F)ccc2[nH]1 (stereo not given),-29.13%
11,COCc1cc(O)nc(C2CCCN(Cc3ccc(OC)cc3)C2)n1 (stereo not given),126.6%
12,Cc1cc(CNc2cc(Cl)ccc2OCCS(C)(=O)=O)no1,12.16%
13,CCN(CC)CCCN1CCC(NC(=O)OC(C)(C)C)CC1,13.41%
14,CC(=O)N1N=C(c2ccccc2)OC1C(=O)NCCOc1ccccc1 (stereo not given),130.7%
15,Cl.Cl.O[C@@H]1C[C@@](CNCc2ccc(F)cc2)(COc2cccnc2)C[C@@H]1O,-10.51%
16,CCCc1nnsc1C(=O)NCC1CCN(c2ncccn2)CC1,3.898%
17,Cn1ccc(C(=O)NCc2ccccc2CN2CCCCC2)cc1=O,100.5%
18,Cc1nn(C)c(C)c1CN(CCO)C(=O)C1COc2ccccc2C1 (stereo not given),-4.476%
19,CCC(c1nc(CC(C)C)nn1-c1ccccn1)n1cccn1 (stereo not given),-7.483%
20,Cc1cccc(OCCC(=O)N2CCCN(C(N)=O)CC2)c1C,-12.46%
21,Cc1ncccc1NC(=O)C1=NOC2(CCN(Cc3nccs3)C2)C1 (stereo not given),10.83%
22,CN(C)C(=O)N1C[C@@H]2CC[C@H](C1)N(Cc1nnc(-c3ccco3)o1)C2,70.33%

row,Compound,Percent Effect
1,CCn1cc(NC(=O)C2CCN(Cc3noc(C(C)C)n3)CC2)cn1,3.174%
2,Cc1cc(CN(Cc2cccs2)CC2CCCO2)no1 (stereo not given),-7.251%
3,Cc1nnc(NCCc2coc(-c3ccc(F)cc3)n2)c(C#N)c1C,5.844%
4,CCN1C(=O)C2(CCOCC2)c2cc(NC(=O)c3cc(C)n[nH]3)ccc21,-4.188%
5,CC(C)c1noc(CN(CCC2CCCCC2)CC(N)=O)n1,116.2%
6,NC(=O)c1ccc(N2CCCCC2)c(NC(=O)c2cc(Br)ccc2F)c1,10.52%
7,CC(C)OC(=O)[C@@H]1CCN(C(=O)c2ccccn2)[C@@H]1c1ccc(F)cc1,116.9%
8,Cc1nc(CNC(=O)NCC(O)c2cccc(Cl)c2)cs1 (stereo not given),-14.28%
9,O=C(NCCNc1ccc(C(F)(F)F)cn1)c1ccoc1,28.2%
10,Cc1ccc(N2CCN(C(=O)CCC(F)(F)F)C(C)C2)cc1 (stereo not given),17.59%
11,CCCOCC(=O)N1CCCN(Cc2csc(CC)n2)CC1,2.804%
12,CC1c2ncc(Cn3cccn3)n2CCN1Cc1cccnc1.O=C(O)C(F)(F)F.O=C(O)C(F)(F)F (stereo not given),97.64%
13,O=C(NCC1CCOC1)c1cc(-c2ccc(Cl)cc2)n[nH]1 (stereo not given),-17.32%
14,CC(C)NC(=O)CN(C)C1CCN(c2cnc3ccccc3n2)CC1,-13.33%
15,CN(C)[C@H]1CCCCN(Cc2cnc(NCc3ccccc3)nc2)C1,-3.217%
16,COc1ncccc1CNC(=O)c1cc(F)cc(Br)c1,12.35%
17,Cc1nn(C)c(N2CCOCC2)c1CNCC1CCN(C2CC2)C1 (stereo not given),-9.16%
18,CCC(O)Cn1nc(-c2ccc(C(=O)O)cc2)cc1-c1cccc(F)c1 (stereo not given),112%
19,COCCC(=O)NCc1ccc(-c2ccccc2C(=O)O)nc1,88.43%
20,COc1ccccc1-c1cc(NC(=O)COCC2CC2)[nH]n1,4.73%
21,O=C(c1cnccn1)N1C[C@@H](c2ccccc2)[C@@]2(CCNC2=O)C1,-14.79%
